Source: PubChem (several laboratories)
Most compounds without a hit are left out; they make up all but 12% or so of the library.
Calpain2 inh: inhibitors of pig calpain II, primary screen, biochemical, fluorogenic peptide substrate, 1536-well. 0.37% of 220,000 active. inhibition, % at 16 µM. purified calpain II, 30 min;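 active = inhibition above about 50%, limit read from the data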
KCC2 mod: KCC2 cotransporter modulators, thallium flux, primary screen, cell-based, HEK293 KCC2, FluoZin-2 fluorescence, MLSMR; Solute carrier family 12 member 5 (Homo sapiens), Q9H2X9; KCC2 cells, thallium flux FluoZin-2 fluorescence; B-score of Tl+ flux slope (higher = more flux/activation; lower = inhibition) at 10 µM; 2.2% of 190,000 active; AID 1456, 2008;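 active = thallium flux slope and its plate-corrected score both differing from the plate sample mean at a set confidence after two filtering rounds, in either direction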;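 note: slope of fluorescence scaled to starting intensity during 10 to 20 s after thallium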
ROMK mod: ROMK potassium channel modulators, primary screen, cell-based, thallium flux, MLSMR library; AID 1918, 2009; Tet-inducible ROMK, thallium flux fluorescence; actives lie on both sides; 2% of 130,000 active; B-score at 10 µM;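 active = signal ratio slope over the read window, or its plate-corrected B-score, at least 3 SD from the plate mean, either direction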;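 note: B-score of the F/F0 ratio slope over 7 to 12 s after thallium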
Target sequence (P48048 whole entry, looked up): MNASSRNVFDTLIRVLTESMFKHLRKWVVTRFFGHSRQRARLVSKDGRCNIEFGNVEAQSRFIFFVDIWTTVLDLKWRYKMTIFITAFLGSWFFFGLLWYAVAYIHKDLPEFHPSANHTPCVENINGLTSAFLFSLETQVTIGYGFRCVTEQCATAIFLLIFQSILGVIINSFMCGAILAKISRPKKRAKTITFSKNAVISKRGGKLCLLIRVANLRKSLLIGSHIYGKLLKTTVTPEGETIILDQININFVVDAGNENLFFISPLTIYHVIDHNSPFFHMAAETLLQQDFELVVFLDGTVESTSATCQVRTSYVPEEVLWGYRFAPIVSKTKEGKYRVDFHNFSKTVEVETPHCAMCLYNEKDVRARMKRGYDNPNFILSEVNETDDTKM
WT yeast gro inh: growth inhibition of WT strain, primary screen, mitochondrial fusion inhibitor project, WT and mutant strains, chemical genetic; 2.1% of 190,000 active; mitochondrial fusion phenotypic screen; inhibition, % at 10 µM; in the data active = inhibition above about 58%; tested in S. cerevisiae
L major viab: Leishmania major promastigote growth inhibition, primary screen. Leishmania major promastigotes, resazurin fluorescence viability. inhibition, % at 10 µM. 9% of 200,000 active. AID 1063, 2008; in the data active = inhibition above about 50%;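 note: promastigotes grown with compound for 44 hours at 28 °C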
KCC2 secondary: KCC2 modulators in sodium-free buffer, confirmation, cell-based, HEK293 KCC2, thallium flux, secondary assay; shares compounds with KCC2 mod; FluoZin2 fluorescence; hits give high values; normalised thallium flux (F/F0 slope) at 10 µM; 15% of 3,700 active;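 active = thallium flux slope above the same plate's solvent-only control mean plus 3 SD; inconclusive = the two replicate wells disagree; inactive = no significant difference from solvent-only control wells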
KCC2 bumet counter: thallium flux persisting under bumetanide in KCC2 cells, confirmation, counter-screen for KCC2 modulator project, cell-based, HEK293 KCC2, FluoZin2, secondary assay 3. normalized thallium flux at 10 µM. 49% of 3,700 active. HEK293-KCC2 + bumetanide/ouabain; hits give high values. shares compounds with KCC2 mod;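 active = thallium entry rate above the same plate's blocked-transporter control wells by more than 3 SD; inconclusive = the two repeat wells disagree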;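 note: raw slope of fluorescence over initial fluorescence between 10 and 20 s after thallium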
KCC2 secondary2: KCC2 modulators without ouabain present, confirmation, cell-based, HEK293 KCC2, thallium flux, FluoZin2, secondary assay 2. shares compounds with KCC2 mod. thallium flux FluoZin2 fluorescence; actives lie on both sides; F/F0 rise rate, 10–20 s post-thallium. normalized thallium flux at 10 µM. 23% of 3,700 active. AID 1715, 2009;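 active = thallium flux slope more than 3 SD above or below the plate's solvent-only control mean, mostly below; inconclusive = the two repeat wells disagreed; inactive = no significant shift from solvent-only controls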;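 note: raw slope with 0.1% DMSO as baseline and bumetanide as block control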
HEK293 Tl flux: thallium flux modulation in parental HEK cells, confirmation, counter-screen for KCC2 modulator project, cell-based, counterscreen 1 | HEK293 parental cells, thallium flux FluoZin2, ouabain; baseline-ratio fluorescence slope, 10–20 s after thallium | shares compounds with KCC2 mod | 46% of 3,700 active | thallium flux rate (normalised fluorescence) at 10 µM | AID 1716, 2009;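 active = thallium flux rate significantly above the same plate's solvent-only control wells, beyond their mean plus 3 SD; inconclusive = the two replicate wells gave conflicting results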
KCC2 ouabain: KCC2 inhibitors and activators, ouabain retest, confirmation, HEK-KCC2 cells | shares compounds with KCC2 mod | HEK293-KCC2, thallium flux FluoZin2 fluorescence; bidirectional: low = inhibitor, high = activator | raw Tl+ flux slope (below DMSO = inhibition, above = activation) at 10 µM | 48% of 3,700 active | AID 1717, 2009;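 active = thallium flux slope beyond 3 SD from same-plate DMSO control mean in most replicates, usually higher, sometimes lower; inconclusive = repeat tests gave conflicting results; inactive = no significant difference from controls in most replicates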;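 note: slope of initial-normalized fluorescence between seconds 10 and 20 after thallium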
HEK293 Tl flux2: native HEK Tl+ uptake effects, second counter-screen – HEK cells, counterscreen 2, counter-screen for KCC2 modulator project, confirmation; shares compounds with KCC2 mod; HEK293 parental, thallium flux FluoZin-2 fluorescence slope; thallium flux slope at 10 µM; 33% of 3,700 active;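 active = thallium flux slope above the same plate's solvent-control mean plus 3 SD in both duplicate wells; inconclusive = duplicate wells that disagreed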;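 note: run without ouabain in cells lacking the KCC2 cotransporter; slope of fluorescence scaled to its starting value between 10 and 20 s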
* marks the source's active call; other numbers are inactive results; ? = inconclusive; . = not tested or not shown.

SMILES	Calpain2 inh	KCC2 mod	ROMK mod	WT yeast gro inh	L major viab	KCC2 secondary	KCC2 bumet counter	KCC2 secondary2	HEK293 Tl flux	KCC2 ouabain	HEK293 Tl flux2
CCN(CC)c1ccc(NC(=O)C(C)C)cc1	22.9	0.0395	.	6.6	-4.2	.	.	.	.	.	.
O=C(Cc1ccc(Cl)cc1)NN1C(=O)c2ccccc2C1=O	15.5	0.275	.	6.1	33.6	.	.	.	.	.	.
COC(=O)C(NNc1ccccc1)(NC(=O)c1cccc(F)c1)C(F)(F)F (configuration not stated)	4.7	-0.00394	-0.398	15.0	5.8	.	.	.	.	.	.
O=C(O)CC/C(=C\c1ccc(N2CCCC2)c([N+](=O)[O-])c1)c1nc2ccccc2s1	-119.5	-8.5*	0.982	-11.9	-4.3	0.00703	0.00456	0.0202*	0.00734	0.0109*	0.00974
Cc1ccc(-n2cccc2/C=C2\C(=N)N3N=C(C(C)C)SC3=NC2=O)cc1	-14.3	7.12*	0.412	81.0*	-13.2	0.00685	0.0367*	?	0.0298*	0.0312*	0.0171*
CN(CC(=O)Nc1ccccc1C(=O)N1CCCC1)S(=O)(=O)c1ccc(Cl)cc1	9.9	.	2.3	-1.9	-1.6	.	.	.	.	.	.
CCOc1cc(N2CCOCC2)c(OCC)cc1NC(=O)Cc1ccc(OC)c(OC)c1	-20.1	-4.7*	.	1.6	13.6	0.00877	0.00541	0.0306	0.008	0.0188	0.01
COc1ccc(N2CCN(C(=O)c3ccc(NS(=O)(=O)c4cccs4)cc3)CC2)cc1	7.3	-0.993	-0.631	7.3	13.1	.	.	.	.	.	.
CCOC(=O)NC(=S)Nc1ccc(C(C)(C)C)cc1	17.6	139*	-0.0597	.	.	0.0263*	0.0847*	0.0394	0.0648*	0.0665*	0.02*
COCCOn1c(SCCOC)nc2ccccc2c1=O	1.7	2.35	0.278	.	.	.	.	.	.	.	.
COc1ccc(N2C(=S)N=C(Nc3ccccc3)C23CCCCC3)cc1	-13.3	23.2*	.	-3.8	0.7	?	0.0261*	0.0327	0.0142*	0.0291*	0.0124*
O=C(O)CC/C(=C\c1ccccc1[N+](=O)[O-])c1nc2ccccc2s1	-16.6	-4.07*	-1.29	-8.8	-0.8	0.00924	0.00715	?	0.00651	0.0122*	0.0101
Cc1nn(-c2nc3ccccc3[nH]2)c(N)c1-c1ccccc1	-13.9	2.55*	-0.0493	72.3*	91.3*	0.00639	0.0123*	0.032	0.0106*	?	0.0139*
Cc1nc(NC(=S)NC(=O)c2ccccc2)sc1C(=O)N(C)C	-0.9	0.355	0.631	37.7	-3.8	.	.	.	.	.	.
C/[N+]([O-])=C\C1C(=O)CCCC1=O	-9.7	-0.71	-1.07	-17.4	-8.2	.	.	.	.	.	.
CCCS(=O)(=O)N1CCC(C(=O)NCc2ccc(F)cc2)CC1	10.3	0.0531	-0.858	-4.9	-5.0	.	.	.	.	.	.
CC/C(Cc1ccccc1)=N/NC(=O)c1cccc(Br)c1	1.8	9.18*	-0.78	1.9	-9.6	0.00718	0.0102*	0.0312	0.0157*	0.0222	0.0147*
Cc1ccc(Cn2ccc(NC(=O)c3cc(CC(C)C)on3)n2)cc1	2.9	-1.14	.	19.0	35.1	.	.	.	.	.	.
O=C1C2CCCN2C(c2ccccc2F)N1c1cccc(Cl)c1 (configuration not stated)	5.7	-3.74*	.	6.7	-7.0	0.0073	?	0.0311	?	0.0198	0.0121
CCCC1C(C#N)=C(N)Oc2n[nH]c(C(C)(C)C)c21 (configuration not stated)	-20.0	-1.66	.	2.5	16.1	.	.	.	.	.	.
O=C(NNc1nc(-c2ccccc2)cs1)c1ccccc1	29.6	-5.89*	.	3.6	-0.8	0.0106	?	0.025*	0.00804	0.0145*	0.0111
O=C(Nc1ccc(O)c2c(=O)cc(-c3ccccc3Cl)oc12)c1ccccc1Cl	-17.9	0.23	-2.23	11.3	45.4	.	.	.	.	.	.
COc1cccc(CNC(=O)c2cc3oc4ccccc4c3n2C)c1OC	21.8	7.51*	.	4.7	-6.5	0.00906	0.00612	0.0355	0.00442	0.0201	0.0124
CC(/C=C/c1ccccc1F)=N\NC(=O)c1cccc(F)c1	-21.7	.	-0.406	18.9	90.2*	0.00581	0.0457*	0.0423*	0.0256*	0.0412*	0.028*
CCCCOc1cccc(C(=O)NC(=S)Nc2cccc(C(F)(F)F)c2)c1	2.9	6.48*	.	50.6	48.9	0.00753	0.0158*	?	0.0204*	0.0267*	0.0156*
SMILES	Calpain2 inh	KCC2 mod	ROMK mod	WT yeast gro inh	L major viab	KCC2 secondary	KCC2 bumet counter	KCC2 secondary2	HEK293 Tl flux	KCC2 ouabain	HEK293 Tl flux2
CCN(CC)CCCN1C(=O)C(O)=C(C(=O)c2cccs2)C1c1ccccn1 (configuration not stated)	.	-0.601	.	.	-4.7	.	.	.	.	.	.
CC(=O)Nc1sc2c(c1C(c1ccc(F)cc1)N1CCOCC1)CCCC2 (configuration not stated)	-9.8	0.124	-0.728	0.4	20.9	.	.	.	.	.	.
CCN(CC)C(=O)Cn1cnc([N+](=O)[O-])n1	-8.6	-1.67	0.43	2.2	40.7	.	.	.	.	.	.
CCOc1cc(C2NC(=O)NC(c3ccccc3)=C2C(C)=O)ccc1OC(C)=O (configuration not stated)	3.2	-0.289	0.00751	11.1	-4.2	.	.	.	.	.	.
COc1ccc(-c2c(=O)n(OCc3ccccc3[N+](=O)[O-])c3ccccc3[n+]2[O-])c(OC)c1	26.4	-0.903	0.918	-5.2	19.2	.	.	.	.	.	.
CC(=O)NC(=S)Nc1ccc(NC(=S)NC(=O)/C=C/c2ccco2)cc1	-30.5	-0.737	1.38	.	.	.	.	.	.	.	.
CC1=C(C(=O)NCCN2CCN(C)CC2)C2(CCC(C)CC2)OC1=O (configuration not stated)	9.8	1.54	.	4.6	5.5	.	.	.	.	.	.
CCc1cc(-c2n[nH]c(=S)n2Cc2ccccc2)cs1	17.1	14.7*	0.0801	64.8*	-9.4	0.00671	0.0198*	0.0301	0.0158*	?	0.0113*
O=C(Nc1ccc(Br)cc1)C1OCCc2ccccc21 (configuration not stated)	-1.2	-0.708	.	.	.	.	.	.	.	.	.
C=CCn1cnc2scc(-c3ccc(CC)cc3)c2c1=O	21.4	-4.12*	-0.888	-0.3	3.4	0.00544	0.00395	0.0278	0.00653	0.0178	0.0103
Cc1ccc(CC(=O)Nc2ncc([N+](=O)[O-])s2)cc1	20.6	-0.659	-1.72	15.6	15.8	.	.	.	.	.	.
